Laboratory results: ChEMBL document CHEMBL4888484, “Replenishing the malaria drug discovery pipeline: Screening and hit evaluation of the MMV Hit Generation Library 1 (HGL1) against asexual blood stage Plasmodium falciparum ,using a nano luciferase reporter read-out” (2022)
Out of some 4,800 compounds screened, about 420 (8.8%) showed an effect of 50% or more. The entries come from a sample that favours strong results as a whole.

These compounds were tested on Plasmodium falciparum (assay: Confirmatory screen in NF54 nanoGlo assay, in single point, at 2uM, 72h). Details: timepoint 72 hour.
Assay type: functional, Erythrocyte

SMILES	% Inhibition
Cc1nccc(N(C)C2CC(Oc3ccccc3)C2(C)C)n1 (configuration not stated)	-5%
CCc1nnc(NC(=O)C2CC2c2ccccc2)s1 (configuration not stated)	-3%
COc1cccc(S(=O)(=O)N2CCC(OCCOc3ccccc3)CC2)c1	0%
Cc1noc(C)c1CN1CCNC(=O)CC1	-11%
CC(NC(=O)N1CCCCC1)(C(F)(F)F)C(F)(F)F	7%
Cc1ccc(C)c(C(=O)CN2Cc3ccccc3C2=N)c1	0%
O=C(Cn1c(Cc2ccc(Cl)cc2)nc2ccccc21)Nc1ccccc1	14%
c1cn(CCCOc2ccc3c(c2)OCO3)nn1	3%
CNC(=O)c1cnc(C=Cc2cnc(-c3cccnc3)s2)s1	0%
O=C(Nc1ccc2c(c1)c1cc(Br)ccc1n2Cc1ccccc1)c1ccccc1	4%
CC(C)(C(=O)Nc1nccs1)c1cccnc1	-2%
COc1ccc(-c2cc3c(N4CCN(C)CC4)nccn3n2)cc1OC	1%
CN(CC(C)(CO)CO)C(=O)c1coc2ccccc12	-3%
COc1cccc(N2C(=O)N[C@H](C)C2=O)c1	8%
COc1cc(C(=O)NCCN2CCOCC2)cc2occc12	-4%
Brc1cncnc1NC1CC1	2%
COc1ccc(C)cc1NC(=O)c1nn(-c2ccccc2)c2ccccc2c1=O	17%
N#Cc1nc(COc2cccc(Cl)c2)oc1NC[C@H]1CCCO1	-1%
Cn1ccnc(N[C@@H](COc2ccccc2F)c2ccccc2)c1=O	-7%
O=C1CCN(C(=O)C2(c3cccc(Cl)c3)CCCC2)CCN1	2%
COc1ccc(NC(=O)C2=NN(CC(=O)Nc3cccc(OC)c3)C(=O)CC2)cc1	-12%
C[C@H](Nc1nc(N2CCCCC2)nc2ccccc12)c1ccccc1	-1%
COc1ccc(Nc2nc(C(=O)Nc3ncc(C)s3)cs2)cc1OC	17%
CCOc1ccc(Nc2c3ccccc3nc3ccccc23)cc1	86%
CCCCNC(=O)Nc1cccc(C#CCN)n1	-2%
Cn1c(-c2ccc(Cl)c(Cl)c2)c[n+](CC(=O)c2ccc(-c3ccccc3)cc2)c1N	6%

SMILES	% Inhibition
Cc1cc(C(=O)N[C@@H](C)CO)c(C)n1-c1nccs1	-19%
COc1ccc(N2CCN(c3nccn4nc(-c5ccc(OC)c(OC)c5)cc34)CC2)cc1	-10%
Cc1ccc2nc3c(c(N)c2c1)CCCCN3C	-10%
CN(C)c1noc(CN2CCc3ccc(F)cc3C2)n1	25%
Cc1cc(CN2C(=O)NC3(CCCCC3)C2=O)no1	-4%
CNC(=O)N1CCN(c2cc(C)nc(C3CC3)n2)CC1	-18%
O=C(NCc1ccccc1OC1CCC1)N(CCO)C1CC1	-2%
Cc1oc(C(=O)N2CC3(CCCC3)c3ccccc32)cc1S(=O)(=O)N(C)C	4%
O=C(Nc1cccc2cccnc12)c1ccccn1	80%
CCn1cc(-c2cc(C(F)(F)F)nc(N3CCCC3)n2)cn1	4%
Cc1ccc(S(=O)(=O)Nc2ccc(Br)cc2C(=O)Nc2ccc(Oc3ccc(Br)c4ccccc34)c(Cl)c2)cc1	6%
COc1ccc(Cl)cc1C(=O)Nc1cc(C2CC2)nn1-c1nc(C)cc(=O)[nH]1	66%
COc1cccc(CCC(=O)N2CCN3CCC2C3)c1F (configuration not stated)	-15%
Cn1cc(-c2noc(Cc3c(F)cccc3Cl)n2)ccc1=O	-1%
Cc1cccc(NC(=O)c2cc(C)nc3c2c(C)nn3-c2ccc(F)cc2)c1	-2%
O=C(NCCc1c(Cl)cccc1Cl)[C@@H]1CCCc2[nH]cnc21	-2%
Fc1ccccc1N1CCN(C2CCN(Cc3c[nH]c4ccccc34)CC2)CC1	4%
O=C(Cc1ccccc1)Nc1c2c(nc3c1CCC3)CCCC2	3%
COc1ccc(C(=O)N2CC[C@H](CC(=O)N3CCOCC3)C2)cc1	-9%
Cc1nnc([C@@H]2COCCN2Cc2csc(C)c2)o1	0%
CC(C)(C)c1ccnc(N[C@H]2CO[C@H]3[C@@H]2OC[C@@H]3NC(=O)NCc2ccccc2)n1	18%
c1ccc(-c2nc(C[n+]3ccc4c(c3)CCCC4)cs2)cc1	57%
O=C(c1[nH]nc(C2CC2)c1Br)N1CCC12CCC2	-8%
Cc1ncc(CN(C)[C@@H](C)C(=O)Nc2ccc3c(c2)OC2(CCCCC2)O3)s1	-4%
O=C(CN1CCCCCC1)Nc1ccc(OCc2ccccc2)cc1	0%
Nc1noc2cc(C(F)(F)F)cnc12	4%

SMILES	% Inhibition
COCCNc1nc(-c2ccccc2OC)c2c(N)n(-c3ccc(F)cc3)nc2n1	-6%
COc1ccsc1S(=O)(=O)N1CCC(n2ccnc2)CC1	-3%
CC(C)(NCCc1c[nH]c2ccccc12)c1nnnn1Cc1cccnc1	3%
CCN1CCN(c2cccc(NC(=O)c3ccc4[nH]c5ccccc5c(=O)c4c3)c2)CC1	93%
COc1cc(NC(=O)N[C@@H](C)C(=O)N2CCc3ccccc32)cc(OC)c1	4%
Cc1nc2ccccc2cc1OCc1ccc(F)cc1	3%
O=C(Nc1cccc(C(F)(F)F)c1)C(Oc1ccccc1)Oc1ccccc1	-20%
N#Cc1c(NC(=O)CN2CCC[C@@H]2CO)sc2c1CCCCC2	1%
O=C(c1ccccc1)c1ccc(O)c(CN2CCCN(c3ccc(C(F)(F)F)cn3)CC2)c1O	79%
Clc1ccccc1COc1ccc(CNC2CCCCC2)cc1	-2%
CC(=O)N(Cc1ccc2c(c1)OCO2)c1cccc(-c2nc3ccccc3o2)c1	-1%
COc1cc(NC(=O)c2ccccc2Cl)cc(S(=O)(=O)c2ccc(Cl)cc2)c1	-15%
COc1cccc2nc(C[C@H]3CN(CC(C)C)CC[C@H]3CC(=O)O)[nH]c12	-9%
O=C(Nc1ccc(C2(c3ccc(NC(=O)c4ccc(F)cc4)cc3)c3ccccc3C(=O)c3ccccc32)cc1)c1ccc(F)cc1	67%
Cn1n[n+](CC(=O)Nc2ccccc2Cl)c2ccccc21	-5%
COc1cc(CNCCN2CCOCC2)ccc1OCc1cccc(C)c1	-2%
Cn1c(=O)c2ccnn2c2ccc(C(=O)NC3CCN(Cc4ccccc4)CC3)cc21	23%
O=C(NC(c1ccccc1)c1ccccc1)C1=COCCO1	-9%
CC1(C)CCC[C@@H]1NS(=O)(=O)c1ccc(C(=O)N2CCOCC2)cc1	4%
COc1ccc(-c2cc(C(=O)NC3CCN(C(C)C)CC3)c3ccccc3n2)cc1OC	-7%
c1ccc2oc(N3CCCCCCC3)nc2c1	-5%
CC(C)(C)C(=O)NCCNC(=O)c1ccccn1	8%
Fc1ccc(C2=C[C@@H](c3ccc(Cl)cc3)N3N=C(c4ccc(Cl)cc4)NC3=N2)cc1	99%
COc1ccc(CCc2nnc(NC(=O)Cc3c(C)noc3C)[nH]2)cc1OC	15%
Cc1sc2nc(-c3ccccn3)nc(NCC(=O)N3CCC(O)CC3)c2c1-c1ccccc1	23%
CCCn1c(C)ccc(-c2noc(CCCC(=O)N3CCOCC3)n2)c1=O	-3%

SMILES	% Inhibition
CCNC(=O)N1CCCC[C@@]1(C)c1noc(-c2ccc(F)cc2)n1	5%
Cc1nn(-c2ccccn2)c(O)c1C(c1ccccc1)c1c(C)nn(-c2ccccn2)c1O	90%
COc1ccccc1C(=O)NC1=C(C)Nc2ncnn2[C@H]1c1c[nH]c2ccccc12	-5%
CN(C(=O)Cn1cnc2nc(N3CCC(C(=O)NC4CC4)CC3)sc2c1=O)c1ccccc1	-14%
C[C@@](CO)(NC(=O)Nc1cc(-c2ccco2)ccc1F)C1CC1	-4%
COc1ccccc1Cn1cnc2c1c(=O)n(C1CCCCC1)c(=O)n2-c1ccccc1Cl	83%
CC(C)(C)c1ccc(-c2ccc(C(=O)NCC3(O)CCOCC3)o2)cc1	0%
CC[C@@H](CCNS(=O)(=O)c1cn(C(F)F)nc1C)n1ccc(C(F)(F)F)n1	-8%
O=C(Cn1cnc2ccc(Cl)cc2c1=O)NCc1ccc2c(c1)OCO2	-5%
COc1cncc(C(=O)N2CCCc3cc(S(C)(=O)=O)ccc32)n1	9%
CNc1nc(NCc2ccccc2)nc2ccccc12	78%
O=C(C[C@H]1CCN(C(=O)c2ccc(F)cc2)C1)NC1CC1	-11%
Cc1ccc(-c2nc3c(c(=O)n2CC(=O)NC[C@H]2CCCO2)CCN(Cc2ccccc2)C3)cc1	-9%
Cc1cc(N)n(-c2nc(-c3ccccc3)cc(=O)[nH]2)n1	1%
CC(C)c1ccc(-c2n[nH]nc2C(=O)c2ccccc2N)cc1	-1%
O=C(Nc1[nH]c(=O)ncc1F)c1coc(-c2ccccc2)n1	80%
Cc1cc(-n2nnc3ccccc32)nc(C)n1	4%
CCC1(CC)CN(C(=O)c2ccn(C)c(=O)c2)c2ccccc21	2%
Oc1ccccc1CNc1cccc2cccnc12	98%
Cc1cc(C)c(NC(=O)c2nnn(CC(=O)NCc3ccc(F)cc3)c2C)c(C)c1	-9%
CC(C)(C)CCN1CCN(S(=O)(=O)C[C@H]2CCCS(=O)(=O)C2)CC1	-3%
Cc1ccc(C2=C[C@@H](c3ccc(Cl)cc3)n3nc(NC(=O)c4ccccc4)nc3N2)cc1	94%
CCc1ccc(CN2C(=O)c3c(C(=O)OC)ncn3C[C@@]2(C)C(=O)NC2CCCC2)cc1	-6%
Clc1cc(CNCCc2ccccc2)ccc1OCc1ccccc1	-6%
